Molecules are shown by their SMILES. Records with an inconclusive call do not appear. Values without a mark were called inactive. Calls of active or inactive are those of the source. Calls come from the whole dose curve; as a rule, active = well fitted curve in the direction sought with a large enough effect in the repeat runs; inconclusive = weak or mixed curves; inactive = no such curve, though single readings can be large; an effect the other way counts as inactive or inconclusive.

Assay [1] has as its target Nuclear receptor subfamily 1 group I member 2 (Homo sapiens) (UniProt O75469). Briefly: Human pregnane X receptor (PXR) small molecule agonists, qHTS assay (AID 1346982). Note: nearly all actives have a fitted effect of over 35% in size. A digest of the protocol:
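Tox21 qHTS; PXR-Luc HepG2; compounds pinned from DMSO; 24 hr, 37 C; ONE-Glo luciferase detection, 30 min room temperature.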

Assay [2] addresses Cytochrome P450 2D6 (Homo sapiens) (UniProt P10635). Kind of assay: Cytochrome P450 Family 2 Subfamily D Member 6 (CYP2D6) small molecule antagonists: luciferase reporter qHTS assay (AID 1671196). For activity change, negative = inhibition: series mostly up to about 120 µM. Note: nearly all actives have a fitted effect of over 50% in size. Note: potency is the fitted concentration of half-maximal effect. The procedure, abridged: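 Room-temperature luminescent CYP2D6 activity assay: compound preincubated 10 min with enzyme–substrate mix, NADPH-initiated reaction 1 h, detection reagent 20 min before reading.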
In general terms: In a reporter assay the amount or activity of a reporter protein is the signal.

The target of assay [3] is Cytochrome P450 2C19 (Homo sapiens) (UniProt P33261). Briefly: Cytochrome P450 Family 2 Subfamily C Member 19 (CYP2C19) small molecule antagonists: luciferase reporter qHTS assay (AID 1671197). For activity change, negative = inhibition: series mostly up to about 120 µM. Note: nearly all actives have a fitted effect of over 65% in size. Note: potency is the fitted concentration of half-maximal effect. The procedure, abridged:
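Luminescent readout of CYP2C19 activity: luciferin product detected 20 min after adding detection reagent. Before that, compound and enzyme-substrate mix preincubated 10 min at room temperature; NADPH-regenerating system started a 1 h, 37C reaction. Ketoconazole as positive control.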

The target in assay [4] is Cytochrome P450 2C9 (Homo sapiens) (UniProt P11712). Kind of assay: Cytochrome P450 Family 2 Subfamily C Member 9 (CYP2C9) small molecule antagonists: luciferase reporter qHTS assay (AID 1671198). For activity change, negative = inhibition: series mostly up to about 120 µM. Note: nearly all actives have a fitted effect of over 50% in size. Note: potency is the fitted concentration of half-maximal effect. The procedure, abridged:
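Enzyme-substrate mix preincubated with compound 10 min at room temperature; reaction started with NADPH regeneration solution, 1 h 37C. Luminescent luciferin product read after 20 min detection reagent.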

Assay [5] addresses Voltage-gated inwardly rectifying potassium channel KCNH2 (Homo sapiens) (UniProt Q12809). Kind of assay: Human Ether-a-go-go-Related Gene (hERG) channel small molecule antagonists: fluorescence cell-based qHTS assay (AID 1671200).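 Note: hERG-expressing U2OS cells given a thallium stimulus after FluxOR II dye loading; series mostly up to about 77 µM; nearly all actives have a fitted effect of over 50% in size.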 A digest of the protocol:
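First, 1000 cells per well are seeded and cultured overnight at 37 C. Next, FluxOR II dye is loaded for 1 h at room temperature, protected from light. After 10 more minutes, stimulus is added and fluorescence is read.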
(In general: The hERG channel carries a current that helps repolarise heart muscle cells.)

Assay [6] addresses Cytochrome P450 3A4 (Homo sapiens) (UniProt P08684). Briefly: Cytochrome P450 Family 3 Subfamily A Member 4 (CYP3A4) small molecule antagonists: luciferase reporter qHTS assay (AID 1671201). Note: series mostly up to about 120 µM; nearly all actives have a fitted effect of over 50% in size. A digest of the protocol: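 Enzyme and proluciferin substrate are mixed with test chemicals for 10 min, then NADPH regeneration system drives turnover for 1 h at room temperature. A detection reagent halts the reaction; luminescence after 20 min gives relative activity.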

Assay [7] deals with Cytochrome P450 1A2 (Homo sapiens) (UniProt P05177). Kind of assay: Cytochrome P450 Family 1 Subfamily A Member 2 (CYP1A2) small molecule antagonists: luciferase reporter qHTS assay (AID 1671199). For activity change, negative = inhibition: series mostly up to about 120 µM. Note: nearly all actives have a fitted effect of over 50% in size. Note: potency is the fitted concentration of half-maximal effect. The procedure, abridged: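 Room-temperature CYP1A2 reaction with proluciferin substrate: compounds added from DMSO, 10 min preincubation, NADPH regeneration for 1 h. Luciferin detection reagent then added; luminescence recorded as RLU.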
% is set by controls: 0 for no effect and ±100 for the full control effect.

Chain of Cytochrome P450 2D6 (Homo sapiens) (P10635 whole entry, looked up): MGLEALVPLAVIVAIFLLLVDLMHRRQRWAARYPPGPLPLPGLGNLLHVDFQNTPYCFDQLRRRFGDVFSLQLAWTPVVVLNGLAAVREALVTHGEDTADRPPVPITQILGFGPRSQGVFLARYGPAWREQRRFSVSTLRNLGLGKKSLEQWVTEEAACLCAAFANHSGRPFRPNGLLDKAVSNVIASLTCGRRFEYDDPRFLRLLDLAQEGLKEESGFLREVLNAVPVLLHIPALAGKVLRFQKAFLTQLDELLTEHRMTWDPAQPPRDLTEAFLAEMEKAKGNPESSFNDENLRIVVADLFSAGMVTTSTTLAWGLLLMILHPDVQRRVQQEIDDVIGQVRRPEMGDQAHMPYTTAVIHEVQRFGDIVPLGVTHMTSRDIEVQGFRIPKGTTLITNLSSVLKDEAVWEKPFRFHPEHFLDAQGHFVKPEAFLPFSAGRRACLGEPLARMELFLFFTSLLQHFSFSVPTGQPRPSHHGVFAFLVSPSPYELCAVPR
Chain of Nuclear receptor subfamily 1 group I member 2 (Homo sapiens) (O75469 whole entry, looked up): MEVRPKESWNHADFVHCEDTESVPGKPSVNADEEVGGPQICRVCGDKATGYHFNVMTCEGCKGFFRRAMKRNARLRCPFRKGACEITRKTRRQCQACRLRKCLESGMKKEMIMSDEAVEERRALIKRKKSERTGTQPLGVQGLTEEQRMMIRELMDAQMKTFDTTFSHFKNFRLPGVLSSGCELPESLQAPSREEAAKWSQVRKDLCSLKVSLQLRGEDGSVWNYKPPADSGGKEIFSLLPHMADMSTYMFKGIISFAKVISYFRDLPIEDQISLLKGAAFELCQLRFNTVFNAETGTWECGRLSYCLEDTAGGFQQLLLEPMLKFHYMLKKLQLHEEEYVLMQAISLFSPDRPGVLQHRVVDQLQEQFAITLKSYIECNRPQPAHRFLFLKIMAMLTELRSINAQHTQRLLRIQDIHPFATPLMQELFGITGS
Chain of Cytochrome P450 1A2 (Homo sapiens) (P05177 whole entry, looked up): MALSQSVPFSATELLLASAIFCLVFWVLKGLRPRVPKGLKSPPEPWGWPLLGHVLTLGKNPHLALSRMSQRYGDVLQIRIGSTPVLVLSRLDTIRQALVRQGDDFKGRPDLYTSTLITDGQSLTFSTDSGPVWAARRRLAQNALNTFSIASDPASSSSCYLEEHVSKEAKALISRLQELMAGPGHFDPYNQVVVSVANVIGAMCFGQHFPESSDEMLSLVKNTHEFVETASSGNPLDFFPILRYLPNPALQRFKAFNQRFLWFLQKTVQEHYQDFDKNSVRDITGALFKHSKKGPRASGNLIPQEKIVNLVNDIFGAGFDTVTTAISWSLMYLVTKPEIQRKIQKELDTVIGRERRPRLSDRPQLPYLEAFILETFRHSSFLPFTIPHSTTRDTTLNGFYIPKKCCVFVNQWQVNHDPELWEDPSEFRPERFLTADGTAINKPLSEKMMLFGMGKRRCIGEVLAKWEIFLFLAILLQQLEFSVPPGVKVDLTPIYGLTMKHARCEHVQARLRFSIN
Chain of Cytochrome P450 2C9 (Homo sapiens) (P11712 whole entry, looked up): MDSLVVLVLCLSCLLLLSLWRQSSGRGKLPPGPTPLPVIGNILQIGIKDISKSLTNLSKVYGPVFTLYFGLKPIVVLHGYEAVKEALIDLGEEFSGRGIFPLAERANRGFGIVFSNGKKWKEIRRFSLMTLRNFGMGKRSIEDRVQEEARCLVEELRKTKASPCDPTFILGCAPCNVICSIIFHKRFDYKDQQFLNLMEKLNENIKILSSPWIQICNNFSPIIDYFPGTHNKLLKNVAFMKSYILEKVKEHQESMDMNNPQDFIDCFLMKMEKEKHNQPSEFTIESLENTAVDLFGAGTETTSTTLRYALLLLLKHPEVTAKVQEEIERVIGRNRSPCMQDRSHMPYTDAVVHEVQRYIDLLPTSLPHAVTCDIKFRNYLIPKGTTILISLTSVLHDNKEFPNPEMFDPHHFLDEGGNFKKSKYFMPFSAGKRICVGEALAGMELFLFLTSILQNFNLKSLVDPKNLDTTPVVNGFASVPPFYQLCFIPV
Chain of Cytochrome P450 3A4 (Homo sapiens) (P08684 whole entry, looked up): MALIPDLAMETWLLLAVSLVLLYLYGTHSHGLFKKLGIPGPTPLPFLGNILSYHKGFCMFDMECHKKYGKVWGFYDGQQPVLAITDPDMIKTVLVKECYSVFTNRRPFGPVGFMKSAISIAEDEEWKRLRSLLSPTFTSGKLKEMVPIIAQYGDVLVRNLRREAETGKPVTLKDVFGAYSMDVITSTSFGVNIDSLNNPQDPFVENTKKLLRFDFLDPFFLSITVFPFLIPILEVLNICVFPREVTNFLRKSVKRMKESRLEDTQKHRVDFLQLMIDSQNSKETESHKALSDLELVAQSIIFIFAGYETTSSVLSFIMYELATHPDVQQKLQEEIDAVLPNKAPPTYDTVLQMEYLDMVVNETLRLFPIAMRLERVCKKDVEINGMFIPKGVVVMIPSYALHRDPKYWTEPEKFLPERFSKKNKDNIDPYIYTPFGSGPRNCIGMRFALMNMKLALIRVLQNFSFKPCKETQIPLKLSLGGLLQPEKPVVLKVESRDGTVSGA
Chain of Cytochrome P450 2C19 (Homo sapiens) (P33261 whole entry, looked up): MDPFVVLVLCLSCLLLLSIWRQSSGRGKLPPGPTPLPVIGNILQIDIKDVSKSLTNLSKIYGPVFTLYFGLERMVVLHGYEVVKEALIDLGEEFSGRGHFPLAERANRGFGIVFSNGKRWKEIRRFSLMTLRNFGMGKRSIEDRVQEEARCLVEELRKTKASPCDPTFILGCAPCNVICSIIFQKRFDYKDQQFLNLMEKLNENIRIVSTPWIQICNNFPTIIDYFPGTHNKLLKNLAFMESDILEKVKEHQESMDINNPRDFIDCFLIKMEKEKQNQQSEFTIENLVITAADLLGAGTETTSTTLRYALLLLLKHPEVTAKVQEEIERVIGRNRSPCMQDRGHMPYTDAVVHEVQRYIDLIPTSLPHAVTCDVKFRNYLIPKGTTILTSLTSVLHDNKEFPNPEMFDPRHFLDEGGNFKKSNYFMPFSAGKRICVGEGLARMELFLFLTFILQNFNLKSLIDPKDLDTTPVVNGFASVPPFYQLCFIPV
Chain of Voltage-gated inwardly rectifying potassium channel KCNH2 (Homo sapiens) (Q12809 whole entry, looked up): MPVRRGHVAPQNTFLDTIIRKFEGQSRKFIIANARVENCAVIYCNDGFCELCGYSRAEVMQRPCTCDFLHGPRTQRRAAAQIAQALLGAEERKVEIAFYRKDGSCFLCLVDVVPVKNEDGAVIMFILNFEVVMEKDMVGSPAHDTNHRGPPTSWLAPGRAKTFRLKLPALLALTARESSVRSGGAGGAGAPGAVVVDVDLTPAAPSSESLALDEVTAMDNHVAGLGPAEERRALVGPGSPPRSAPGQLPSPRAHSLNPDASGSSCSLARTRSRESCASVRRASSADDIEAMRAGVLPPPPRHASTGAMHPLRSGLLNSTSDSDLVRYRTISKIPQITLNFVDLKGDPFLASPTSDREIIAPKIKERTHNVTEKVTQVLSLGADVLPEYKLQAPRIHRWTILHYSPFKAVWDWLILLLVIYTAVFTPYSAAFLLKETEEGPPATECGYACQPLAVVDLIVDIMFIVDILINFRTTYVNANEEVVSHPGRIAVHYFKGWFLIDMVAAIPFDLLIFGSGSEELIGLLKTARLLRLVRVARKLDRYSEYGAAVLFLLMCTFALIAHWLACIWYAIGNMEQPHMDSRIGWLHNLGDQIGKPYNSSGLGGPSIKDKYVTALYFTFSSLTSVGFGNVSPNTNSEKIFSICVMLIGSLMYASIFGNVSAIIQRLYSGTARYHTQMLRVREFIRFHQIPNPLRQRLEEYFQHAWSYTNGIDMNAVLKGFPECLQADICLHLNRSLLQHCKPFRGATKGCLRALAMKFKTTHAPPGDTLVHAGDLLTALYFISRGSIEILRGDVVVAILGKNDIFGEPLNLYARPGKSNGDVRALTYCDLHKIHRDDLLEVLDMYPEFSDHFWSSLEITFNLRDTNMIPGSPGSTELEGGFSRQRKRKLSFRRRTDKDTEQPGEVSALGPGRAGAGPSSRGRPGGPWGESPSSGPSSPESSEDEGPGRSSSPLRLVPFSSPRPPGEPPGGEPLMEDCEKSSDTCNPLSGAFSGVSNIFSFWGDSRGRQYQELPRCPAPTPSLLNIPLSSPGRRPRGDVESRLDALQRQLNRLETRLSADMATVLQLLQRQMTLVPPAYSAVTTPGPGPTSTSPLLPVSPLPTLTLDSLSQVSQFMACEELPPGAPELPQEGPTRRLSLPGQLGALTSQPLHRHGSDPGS

For `COc1cc(C=O)ccc1OC(=O)C(C)C`, the Potency result in assay [1], in assay [2], in assay [5] and in assay [6] was “inactive” in each case. Moreover, the Potency is 39.9 µM (active) in assay [3] and 35.6 µM (active) in assay [4].
In the case of `CC(C)=CC(C)(C)C`, the Potency entry in assay [1], in assay [2], in assay [3], in assay [4], in assay [5] and in assay [6] was “inactive” throughout.
Consider `CCC(O)C(C)(C)C` (stereo unspecified), for which the Potency result in assay [1], in assay [2], in assay [3], in assay [4], in assay [5] and in assay [6] was “inactive” throughout.
As to `CCCCCC(=O)OCC`, the Potency entry in assay [1], in assay [2], in assay [3], in assay [4], in assay [5] and in assay [6] was “inactive” in each case.
For the compound `C/C=C(\C)C(=O)OCC/C=C\CC`, the Potency result in assay [1], in assay [2], in assay [3], in assay [4], in assay [5] and in assay [6] was “inactive” throughout.
Turning to `C1=CCC(c2ccccc2)CC1` (stereo unspecified), the Potency entry in assay [1], in assay [2], in assay [3], in assay [4], in assay [5] and in assay [6] was “inactive” throughout.
On to `NC(Cc1c[nH]c2ccccc12)C(=O)O` (stereo unspecified), for which the Potency entry in assay [1] and in assay [5] was “inactive” in each case. In addition, the Potency in assay [2] was 17.5 µM (active); in assay [3] it was 24.7 µM (active); in assay [4], 31.1 µM (active).
As for `CC(C)COC(=O)CC(C(=O)OCC(C)C)S(=O)(=O)O` (stereo unspecified), the Potency entry in assay [1], in assay [2], in assay [3], in assay [7] and in assay [6] was “inactive” throughout. Also, in assay [4], the Potency is 31.7 µM (active).
For `OCCCCCCCl`, the Potency entry in assay [1], in assay [2], in assay [3], in assay [4], in assay [7] and in assay [6] was “inactive” throughout.
As to `O=S(=O)(O)CCO`, the Potency result in assay [1], in assay [2], in assay [3], in assay [4], in assay [5] and in assay [6] was “inactive” in each case.
On to `C=C[Si](C)(C)O[Si](C)(C)C=C`, for which the Potency entry in assay [1], in assay [2], in assay [3], in assay [4], in assay [7] and in assay [6] was “inactive” throughout.
Consider `O=C1c2ccccc2-c2ccccc21`, for which the Potency entry in assay [1], in assay [2], in assay [5] and in assay [6] was “inactive” each time. Further, the figures for the Potency in assay [3], in assay [4] and in assay [7] were 57.9 µM (active), 65 µM (active) and 0.58 µM (active), respectively.
Take `OC[C@@H](O)[C@H](O)[C@@H](O)[C@@H](O)CO`: the Potency entry in assay [1], in assay [2], in assay [4], in assay [5] and in assay [6] was “inactive” throughout. Moreover, in assay [3], the Potency is 44.8 µM (active).
For the compound `CCC(=O)c1ccc(O)cc1`, the Potency entry in assay [1], in assay [2], in assay [3], in assay [4], in assay [5] and in assay [6] was “inactive” each time.
For the compound `CC(C)(C)c1ccc(C=O)cc1`, the Potency result in assay [1], in assay [2], in assay [3], in assay [4], in assay [5] and in assay [6] was “inactive” throughout.
Regarding `O=C(O)Cc1cccc(-c2cc(CCCCCCc3ccc(O[C@H]4O[C@H](CO)[C@@H](O)[C@H](O)[C@@H]4O)c(-c4cccc(CC(=O)O)c4)c3)ccc2O[C@H]2O[C@H](CO)[C@@H](O)[C@H](O)[C@@H]2O)c1`, the activation in assay [1] is -9.1% [at 0.349 µM]. The activity change, negative = inhibition in assay [2] is 0.276% [at 0.435 µM]; in assay [3], 11.7% [at 0.435 µM]; in assay [4], 0.681% [at 0.435 µM]; in assay [7] it was -0.131% [at 0.435 µM]; in assay [6], 0.205% [at 0.435 µM].
`CCCCCCCC[Si](OCC)(OCC)OCC`: the Potency result in assay [1], in assay [2], in assay [3], in assay [4], in assay [7] and in assay [5] was “inactive” throughout. Besides, the Potency entry in assay [6] was “inactive”.
With `Nc1cc(S(=O)(=O)O)ccc1S(=O)(=O)O`, the Potency result in assay [1], in assay [2], in assay [3], in assay [4], in assay [7] and in assay [6] was “inactive” throughout.
For the compound `CCCOCCOCCOCCO`, the Potency entry in assay [1], in assay [2], in assay [3], in assay [4], in assay [5] and in assay [6] was “inactive” in each case.
With `O=C(c1ccc2c(c1)C(=O)OC2=O)c1ccc2c(c1)C(=O)OC2=O`, the Potency result in assay [1], in assay [2], in assay [3], in assay [4], in assay [5] and in assay [6] was “inactive” each time.
`CN(C)CCOCCN(C)CCO`: the Potency result in assay [1], in assay [3], in assay [4], in assay [7], in assay [5] and in assay [6] was “inactive” throughout. Besides, the Potency in assay [2] is 20 µM (active).
As for `CC(=O)/C=C/c1ccco1`, the Potency result in assay [1], in assay [2], in assay [3], in assay [4], in assay [5] and in assay [6] was “inactive” in each case.
Take `CCCCOC(=O)C(C)OC(=O)CCC` (stereo unspecified): the Potency result in assay [1], in assay [2], in assay [3], in assay [4], in assay [7] and in assay [6] was “inactive” in each case.
Take `CCC(CO)CO`: the Potency result in assay [1], in assay [2], in assay [3], in assay [4], in assay [5] and in assay [6] was “inactive” throughout.
Turning to `COc1ccc(N=Nc2cc(C)c(N=Nc3ccc(S(=O)(=O)O)cc3)cc2OC)cc1`, the Potency entry in assay [1], in assay [2], in assay [3], in assay [5] and in assay [6] was “inactive” each time. The Potency in assay [4] is 63.3 µM (active).
In the case of `CCCCCCCCCCCCOC(C)=O`, the Potency result in assay [1], in assay [2], in assay [3], in assay [4], in assay [7] and in assay [5] was “inactive” throughout. The Potency entry in assay [6] was “inactive”.
Take `O=C(O)c1ccc(OCCN2CCCCC2)cc1`: the Potency entry in assay [1], in assay [2], in assay [3], in assay [4], in assay [5] and in assay [6] was “inactive” in each case.
Take `CCCCCCCCCCC`: the Potency entry in assay [1], in assay [2], in assay [3], in assay [7], in assay [5] and in assay [6] was “inactive” throughout. Also, the Potency in assay [4] is 79.6 µM (active).
`NC(=O)NNC(N)=O`: the Potency result in assay [1], in assay [2], in assay [3], in assay [5] and in assay [6] was “inactive” in each case. Further, the Potency in assay [4] is 79.6 µM (active).
As for `CCc1nccnc1C`, the Potency entry in assay [1], in assay [2], in assay [3], in assay [4], in assay [7] and in assay [5] was “inactive” each time. In addition, the Potency result in assay [6] is “inactive”.
Regarding `CCC1COC(=O)O1` (stereo unspecified), the Potency entry in assay [1], in assay [2], in assay [3], in assay [4], in assay [5] and in assay [6] was “inactive” each time.

These data come from PubChem BioAssay (Tox21).
